We go through 61 compounds from PubChem BioAssay AID588742 (Southern Research Specialized Biocontainment Screening …, 2011).

The structures appear in SMILES notation. Out of some 1,800 compounds screened, about 410 (23%) were called active. Only a sample is shown. Results with a measured potency or affinity are listed apart. Values without a mark were called inactive. No rule for the calls is given here.

As a reminder, the viability is a read-out of living cells in per cent, often relative to untreated cells.

This experiment is described as follows: viability of Vero cells under compound – cytotoxicity control for flavivirus capping enzyme inhibitors (AID 588742). Conditions: cytotoxicity counter-screen; series mostly up to 40 µM; viability: at the top concentration.
In the case of `CC1=NN(c2ccc(Cl)c(C(=O)O)c2)C(=O)/C1=C\c1ccc(-c2ccc(C(=O)O)cc2)o1`, the “viability” value was 100%.
For the compound `CC1=NN(c2ccc(C(=O)O)cc2)C(=O)/C1=C/c1ccc(-c2ccccc2F)o1`, the “viability” value is 101%.
As for `COc1ccc(N2C(=NC(=O)CCCc3ccccc3)SC3CS(=O)(=O)CC32)cc1` (stereo unspecified), the figure is 103%; as for `O=C1C(=Cc2cccn2-c2ccc(O)cc2)C(=O)c2ccccc21`, 87.5%.
As for `O=C1NC(=S)NC1=Cc1ccco1`, the figure is 105%; as for `COC(=O)c1c(Cl)c2n3ccccc3c(C)c(-c3ccccc3)c-2c1C(=O)OC`, 102%.
Consider `COc1ccc(C(C2C(=O)CC(C)(C)CC2=O)C2C(=O)CC(C)(C)CC2=O)cc1CO`, for which the “viability” value was 95.5%.
For `Cc1ccc(CCCNC(=O)C2CCC(=O)N(Cc3cccc(F)c3)C2)cc1` (stereo unspecified) the value was 91.8%.
With `CC(C)(C)OC(=O)N1CCN(C(=O)c2ncn(Cc3ccccc3)c2C(=O)N2CCN(C(=O)OC(C)(C)C)CC2)CC1`, the “viability” value is 101%.
`CC1(C(=O)NNC(=O)c2ccc([N+](=O)[O-])cc2)CC1(Br)Br` (stereo unspecified): the “viability” value is 99.5%.
Consider `CCC(=O)NC(c1ccco1)c1cc(Cl)c2ccccc2c1O` (stereo unspecified), for which the “viability” value is 95.8%.
Consider `CC(=O)NC(c1ccco1)c1cc(Cl)c2ccccc2c1O` (stereo unspecified), for which the “viability” value was 102%.
As for `COc1ccc(NC(=O)c2ccccn2)cc1OC`, the “viability” value is 97.5%.
`O=C(O)COc1ccccc1C(Nc1ccccn1)c1cc(Cl)c2cccnc2c1O` (stereo unspecified): the “viability” value was 106%.
In the case of `C=CCS/C(N)=N\N=C\c1cc(Br)cc([N+](=O)[O-])c1O`, the “viability” value was 90.7%.
Turning to `COc1cccc(CNC(=O)CCc2nnc3ccc(NCCCN4CCCC4=O)nn23)c1`, the “viability” value is 96.2%.
For `CCOC(=O)C1Nc2ccccc2C2C(O)C(O)CC12` (stereo unspecified), the “viability” value is 88.7%.
For `COC1C=COC2(C)Oc3c(C)c(O)c4c(O)c(c(CN5CCN(C)CC5)c(O)c4c3C2=O)NC(=O)C(C)=CC=CC(C)C(O)C(C)C(O)C(C)C(OC(C)=O)C1C` (stereo unspecified) the value was 99.8%.
As for `O=C(C1=C(O)C(=O)N(Cc2ccco2)C1c1cccnc1)c1cc2ccccc2o1` (stereo unspecified), the figure is 112%.
Turning to `O=C(O)CN1C(=O)/C(=C\c2cccc(OCc3ccccc3F)c2)SC1=S`, the “viability” value is 93%.
On to `COc1cc(NC(=O)CSc2ncnc3sc4c(c23)CCC(C)C4)c(C(=O)O)cc1OC` (stereo unspecified), for which the “viability” value is 104%.
For `CCOC(=O)c1ccc2c(c1)n(CCO)c(C)[n+]2CC` the value was 100%.
On to `Cc1cccc2cc(C#N)c(N3CCC(O)CC3)nc12`, for which the “viability” value was 93.1%.
As to `COc1cccc(N2C(=O)CC(Nc3ccc(N4CCOCC4)cc3)C2=O)c1` (stereo unspecified), the “viability” value is 98.2%.
As for `Cc1cc(C(C2C(=O)CC(C)(C)CC2=O)C2C(=O)CC(C)(C)CC2=O)cc(C)c1OC(F)F`, the figure is 103%.
For `O=C(/C=C/c1ccccc1)n1cnnc1SC/C=C/c1ccccc1`, the “viability” value was 98.6%.
For `O=C(O)c1cc(NCc2ccc(F)cc2)ccc1N1CCOCC1` the value was 100%.
For `COC(=O)CCC(=O)OC1(C)C(=O)C2=CN(C3CC3)C(c3ccc(OC)cc3)=CC2=C(Br)C1=O` (stereo unspecified) the value was 98%; for `Cc1ccc(N2C(=O)C(Cl)=C(N3CCOCC3)C2=O)cc1Cl`, 110%.
For `CCOc1cc(C(c2c(C)[nH][nH]c2=O)c2c(C)[nH][nH]c2=O)cc([N+](=O)[O-])c1O` the value was 95.1%.
In the case of `Cc1ccc(C)c(N=Cc2cc3c(cc2[N+](=O)[O-])OCO3)c1`, the “viability” value is 95.3%.
Regarding `O=C(O)c1cc([N+](=O)[O-])c(Sc2nc3ccccc3[nH]2)c([N+](=O)[O-])c1`, the “viability” value was 98.8%.
For `O=[N+]([O-])c1cc2ccccc2c(O)c1O` the value was 102%.
On to `CCC1=NN2C(=N)/C(=C\c3ccc(OCc4cc(=O)n5nc(CC)sc5n4)c(OC)c3)C(=O)N=C2S1`, for which the “viability” value was 97.3%.
As for `Cc1c(C2CC(=O)N(c3ccccc3)C2=O)[nH]n(-c2ccccc2)c1=O` (stereo unspecified), the figure is 101%.
For `O=C(O)CCc1ccc(-c2ccc(Br)cc2)n1-c1ccc(O)cc1` the value was 95%; for `CCCOc1cccc(C2C(C(=O)c3cc4ccccc4o3)=C(O)C(=O)N2c2cc(C)on2)c1` (stereo unspecified), 87.3%.
For `O=c1c2ccccc2nc2ccc(NCc3ccco3)nn12` the value was 97%; for `CCOc1cc(/C=N/Nc2ccc(S(=O)(=O)Nc3ccccc3C(=O)O)cc2[N+](=O)[O-])cc(Cl)c1O`, 100%; for `Cc1nn(-c2ccccc2)c(Cl)c1/C=N/Nc1ccc(S(=O)(=O)Nc2ccccc2C(=O)O)cc1[N+](=O)[O-]`, 90.9%.
As for `C=CCOc1cccc(C2C(C(=O)c3ccc(C)o3)=C(O)C(=O)N2c2nccs2)c1` (stereo unspecified), the “viability” value was 93.2%.
`O=C1C(C=NCc2ccco2)=C(O)c2ccccc21`: the “viability” value was 104%.
For `CC(C)C(C(=O)O)N1C(=O)/C(=C/C=C/c2ccco2)SC1=S` (stereo unspecified) the value was 97%.
As for `CC(C(=O)O)N1C(=O)/C(=C/C=C/c2ccco2)SC1=S` (stereo unspecified), the “viability” value is 95.8%.
For the compound `Cc1ccc(S(=O)(=O)NN/C(=N/S(=O)(=O)c2ccccc2)c2ccccc2)cc1`, the “viability” value is 101%.
For `Cc1nn(-c2ccccc2)c2c1C(c1ccncc1)C(C#N)=C(N)O2` (stereo unspecified) the value was 100%.
As for `Cn1nc([N+](=O)[O-])c(C(C#N)c2nc3ccccc3n2C)c(Cl)c1=O` (stereo unspecified), the figure is 93.4%; as for `CCn1nc([N+](=O)[O-])c(C(C#N)c2nc3ccccc3n2C)c(Cl)c1=O` (stereo unspecified), 101%; as for `COC(=O)c1ccccc1N/C=C1\CCc2c(c(C)nn2-c2ccccn2)C1=O`, 86.9%.
As for `CCc1sc(/C=C(/C#N)C(N)=S)cc1[N+](=O)[O-]`, the figure is 102%.
For the compound `Cc1ccc(-n2nc(C)c3c2OC(N)=C(C#N)C3c2ccco2)cc1` (stereo unspecified), the “viability” value was 98.1%.
Take `CCSc1nnc(NC(=O)c2nc(S(=O)(=O)Cc3ccc(F)cc3)ncc2Cl)s1`: the “viability” value is 95.4% [at 20 µM].
For `CCOC(=O)c1c(-c2ccc(-c3ccccc3)cc2)csc1NC(=O)C1C2CCC(O2)C1C(=O)O` (stereo unspecified) the value was 83.1%.
As for `Cc1noc(C)c1C(=O)Nc1ccc(N(C)C)cc1`, the figure is 106%.
On to `CCC(=O)OC1(C)C(=O)C=C2C=C(C3CC3)OC=C2C1=O` (stereo unspecified), for which the “viability” value is 104%.
As for `COc1ccc(/C=N/NC(=O)c2nnn(-c3nonc3N)c2CN(C)C2CCCCC2)cc1`, the figure is 100%; as for `C#CCOc1c(Cl)cc(/C=C2/C(=O)ON=C2C)cc1OCC`, 102%.
For `COc1cc(/C=C2\S/C(=N/S(=O)(=O)Cc3ccccc3)NC2=O)c([N+](=O)[O-])cc1OC` the value was 107%; for `COc1ccc(S(=O)(=O)Nc2c(O)ccc3ccccc23)cc1OC`, 102%.
`NC(=S)n1[nH]c(-c2ccc([N+](=O)[O-])cc2)c(N=Nc2ccccc2[N+](=O)[O-])c1=O`: the “viability” value was 102%.
For the compound `CN1C(=O)/C(=C/c2ccc(C(=O)Nc3ccc(O)cc3C(=O)O)cc2)SC1=S`, the “viability” value is 93.6%.
